In PubChem BioAssay (NCATS):
Results filed as inconclusive are left out. Entries that show only a call come without a potency. Active and inactive are the calls of the source. Calls come from the whole dose curve; as a rule, active = well fitted curve in the direction sought with a large enough effect; inconclusive = small, poorly fitted or top-dose-only effect, or another doubt; inactive = no such curve, though single readings can be large; an effect the other way counts as inactive or inconclusive.

Key:
[1] = target: Alpha-galactosidase (Coffea arabica) (UniProt Q42656); experiment: Counterscreen for Glucocerebrosidase Inhibitors: qHTS Assay for Coffee Bean alpha-Galactosidase at pH 5.9 (AID 998)
Sequence of Alpha-galactosidase (Coffea arabica) (Q42656 whole entry, looked up): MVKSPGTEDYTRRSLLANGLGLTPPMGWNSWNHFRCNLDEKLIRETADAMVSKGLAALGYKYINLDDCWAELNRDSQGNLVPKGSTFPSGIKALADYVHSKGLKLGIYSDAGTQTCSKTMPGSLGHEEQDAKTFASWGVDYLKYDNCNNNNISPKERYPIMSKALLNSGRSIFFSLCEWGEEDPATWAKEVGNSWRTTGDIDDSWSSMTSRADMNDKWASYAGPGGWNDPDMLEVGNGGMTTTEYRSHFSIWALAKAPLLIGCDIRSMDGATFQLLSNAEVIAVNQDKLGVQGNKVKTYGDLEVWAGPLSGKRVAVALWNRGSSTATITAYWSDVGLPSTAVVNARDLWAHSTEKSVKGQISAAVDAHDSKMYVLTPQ
Procedure, shortened: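 Green coffee bean enzyme (2 nM) with 4-methylumbelliferyl alpha-D-galactopyranoside (80 uM) in 50 mM citric acid, 0.005% Tween-20, pH 5.9, 20 min at room temperature; compounds 0.7 nM–77 uM. Stopped at pH 10, fluorescence Ex365/Em440; Hill-fit AC50.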

[2] = Cell Viability - LYMP2-026 (AID 989); note: nearly all actives have a fitted effect of over 50% in size
Procedure, shortened: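 Human lymphoblastoid LYMP2-026 cells, 2500/well, exposed to compound 24 h at 37 C in complete medium. Viability as intracellular ATP by CellTiter-Glo luminescence; AC50 from Hill fits of qHTS concentration-response.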

[3] = Cell Viability - LYMP1-002 - Assay at 24 hr (AID 993)
Procedure, shortened: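 Human lymphoblastoid LYMP1-002 cells (2500/well) treated 24 h at 37 °C; viability as intracellular ATP by CellTiter-Glo luminescence. Tetraoctylammonium bromide as positive control; AC50 from Hill-equation fits of qHTS concentration-response.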

[4] = Cell Viability - LYMP1-002 - Assay at 40 hr (AID 994); note: nearly all actives have a fitted effect of over 60% in size
Procedure, shortened: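 LYMP1-002 human lymphoblastoid cells (2500/well, complete medium) were treated with compounds for 40 hr at 37 C. Intracellular ATP was measured by CellTiter-Glo luminescence, and AC50 values came from Hill-equation fits of concentration-response data; tetraoctylammonium bromide was the positive control.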

[5] = Cell Viability - LYMP2-024 (AID 988); note: nearly all actives have a fitted effect of over 60% in size
Procedure, shortened: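 Human lymphoblastoid LYMP2-024 cells (2500/well) rested 5 hr, then treated with compound for 24 hr at 37 C in complete medium. Viability was measured as intracellular ATP by CellTiter-Glo luminescence. AC50 values came from Hill-equation fits.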

For C[N+](C)(C)CCOC(N)=O, which outcome [1] is on record?
The outcome was “inactive”.

For Nc1cc(=O)[nH]c(N)n1, which outcome [1] is on record?
The outcome was “inactive”.

With CC(=O)c1ccc(S(=O)(=O)NC(=O)NC2CCCCC2)cc1 as the compound, how does the outcome [1] read?
Its outcome is “inactive”.

Which outcome [1] does the source give for CC(=O)Oc1cc(C(C)C)c(OCCN(C)C)cc1C here?
Its outcome is “inactive”.

Which outcome [2] does the source give for CN1C[C@H](C(=O)N[C@]2(C)O[C@@]3(O)[C@@H]4CCCN4C(=O)[C@H](Cc4ccccc4)N3C2=O)C=C2c3cccc4[nH]cc(c34)C[C@H]21 here?
Its outcome is “inactive”.

What about the Potency [3] of the same compound?
Its Potency is “inactive”.

What about the Potency [4] of the same compound?
Its Potency is “inactive”.

For Oc1ccc(Cl)cc1, which outcome [5] is on record?
Its outcome is “inactive”.

And the outcome [2]?
Its outcome is “inactive”.

What about the Potency [3] of the same compound?
Its Potency is “inactive”.

And the Potency [4]?
Its Potency is “inactive”.

Which outcome [1] does the source give for Cc1ccc(Cl)c(Nc2ccccc2C(=O)O)c1Cl here?
The outcome was “inactive”.

With C[C@]12CCC(=O)C=C1CC[C@@H]1[C@@H]2CC[C@@]2(C)[C@H]1CC[C@]2(C)O as the compound, how does the outcome [5] read?
Its outcome is “inactive”.

What about the outcome [2] of the same compound?
The outcome was “inactive”.

What about the Potency [3] of the same compound?
Its Potency is “inactive”.

And the Potency [4]?
Its Potency is “inactive”.

With Nc1ccccc1C(=O)O as the compound, how does the outcome [5] read?
The outcome was “inactive”.

What about the outcome [2] of the same compound?
Its outcome is “inactive”.

What about the Potency [3] of the same compound?
Its Potency is “inactive”.

What about the Potency [4] of the same compound?
The Potency was “inactive”.

With COC(=O)C(c1ccccc1)C1CCCCN1 (stereo not drawn) as the compound, how does the outcome [2] read?
The outcome was “inactive”.

And the Potency [3]?
Its Potency is “inactive”.

And the Potency [4]?
Its Potency is “inactive”.

What does the source list for CCC(C)(C)c1ccc(O)cc1?
outcome [5]: inactive; outcome [2]: inactive; Potency [3]: inactive; Potency [4]: inactive

With NC1CCN(c2cccc(Cl)n2)CC1 as the compound, how does the outcome [1] read?
The outcome was “inactive”.

Which outcome [1] does the source give for O=C(O)CN(CCN(CC(=O)O)CC(=O)O)CCN(CC(=O)O)CC(=O)O here?
Its outcome is “inactive”.

For NCCS(=O)(=O)O, which outcome [1] is on record?
The outcome was “inactive”.

Which outcome [1] does the source give for CC(C)(C)NC[C@H](O)COc1nsnc1N1CCOCC1 here?
Its outcome is “inactive”.

Which outcome [1] does the source give for C[N+](C)(C)CCCCCC[N+](C)(C)C here?
Its outcome is “inactive”.

For Nc1ccc(S(=O)(=O)Nc2ccnn2-c2ccccc2)cc1, which outcome [1] is on record?
The outcome was “inactive”.

Which outcome [1] does the source give for NC(=O)N1c2ccccc2C=Cc2ccccc21 here?
Its outcome is “inactive”.

Which outcome [1] does the source give for O=C1NCC2(CCN(CCc3ccccc3)CC2)O1 here?
The outcome was “inactive”.

With CCn1nc(C(=O)O)c(=O)c2cc3c(cc21)OCO3 as the compound, how does the outcome [1] read?
The outcome was “inactive”.

With CCN1CCC[C@H]1CNC(=O)c1cc(S(N)(=O)=O)ccc1OC as the compound, how does the outcome [1] read?
Its outcome is “inactive”.

With Cc1nc2ccccn2c(=O)c1CCN1CCC(C(=O)c2ccc(F)cc2)CC1 as the compound, how does the outcome [1] read?
Its outcome is “inactive”.
